Unmarked numbers belong to inactive results.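 Rule for the calls: active = Lowers HeLa cell ATP signal, with fitted half-maximal potency at most twice the top tested dose in every run; inconclusive = runs disagree, or fits flat mid-range or poor; inactive = every run inactive, including signal rising.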

The nature of the assay: HeLa cell cytotoxicity, dose response, cytotoxicity control, CellTiter-Glo luminescence, dry powder, set 3 (AID 1117294). To be noted: HeLa viability, ATP luminescence (CellTiter-Glo), 72 h; at 0.05 µM. (In general: Cellular ATP, detected with luciferase, serves as a proxy for viable cell number.)
In the case of `COc1ccc(C(=O)O)cc1S(=O)(=O)Nc1ccc(N2CCCCC2)cc1C(F)(F)F`, the max activity was -17%.
Take `COc1ccc(C2=NN(c3ccc(C(=O)O)cc3)C(c3ccc(OC)c(OC)c3)C2)cc1` (stereo not drawn): the max activity is -16.2%.
With `COc1ccc(C(=O)O)cc1S(=O)(=O)Nc1cc(C(F)(F)F)ccc1N1CCN(C(C)=O)CC1`, the max activity is -16.6%.

The values are drawn from PubChem BioAssay AID1117294 (Broad Institute, 2014).
